Laboratory results published in PubChem BioAssay (NCATS).
Where “and” joins values, the source holds several entries; their conditions need not be identical. Equal values may be shown once. Results filed as inconclusive are left out. Calls of active or inactive are those of the source. The call rests on the fitted dose curve; in most records, active means well fitted curve in the direction sought with a large enough effect in the repeat runs; inconclusive means weak or mixed curves; inactive means no such curve, though single readings can be large; an effect the other way counts as inactive or inconclusive.

Experiment: qHTS assay for small molecule agonists of the antioxidant response element (ARE) signaling pathway measured by Nrf2-dependant transcriptional activity (AID 720636); further: % of control where 0% means no effect
Details: ARE-luc HepG2, Nrf2 luciferase reporter, 16 h; series mostly up to 92.4 µM
In short: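 Nrf2-dependent transcription read as ONE-Glo luciferase signal from ARE-luc HepG2 reporter cells after 16 hr compound treatment at 37 C, 5% CO2, in assay medium with 1% dialyzed FBS.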

SMILES | outcome
CC(C)(C)c1ccc(O)cc1 | inactive
Clc1ccc(C(c2ccc(Cl)cc2)C(Cl)(Cl)Cl)cc1 | inactive
COP(=S)(OC)SCN1C(=O)c2ccccc2C1=O | inactive
O=C1c2ccccc2C(=O)C1C(=O)C(c1ccccc1)c1ccccc1 | inactive
Nc1nc(N)nc(NC2CC2)n1 | inactive
CN1C[C@H](C(=O)N[C@]2(C)O[C@@]3(O)[C@@H]4CCCN4C(=O)[C@H](Cc4ccccc4)N3C2=O)C=C2c3cccc4[nH]cc(c34)C[C@H]21 | inactive
[N-]=[N+]=CC(=O)OC[C@H](N)C(=O)O | inactive
Nc1ccc([As](=O)(O)O)cc1 | inactive
CCOC(=O)CC(SP(=S)(OC)OC)C(=O)OCC (stereo not drawn) | inactive
COP(=S)(OC)Oc1cc(Cl)c(Cl)cc1Cl | inactive
C[C@]1(O)CC[C@H]2[C@@H]3CCC4=CC(=O)CC[C@]4(C)[C@@]3(F)[C@@H](O)C[C@@]21C | inactive
CC1(C)C(C=C(Cl)Cl)C1C(=O)OC(C#N)c1cccc(Oc2ccccc2)c1 (stereo not drawn) | inactive

Experiment: qHTS assay for small molecule antagonists of the retinoid-related orphan receptor gamma (ROR-gamma) signaling pathway - cell viability counter screen (AID 720652);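 further: CHO reporter cells with doxycycline-induced ROR-gamma expression; compound exposure lasted 16 hr before ATP read; on the % scale 0 is the no-effect control and ±100 the full control effect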
Details: RORgamma reporter cell line viability counter screen; series mostly up to 92.2 µM
In short: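 Steps: seed CHO cells bearing TET-inducible ROR and ROR response element-luciferase; rest 5 hr at 37 C; add compound, then doxycycline; incubate 16 hr; add CellTiter-Glo and read luminescence as ATP-based viability.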

SMILES | outcome
CN1C[C@H](C(=O)N[C@]2(C)O[C@@]3(O)[C@@H]4CCCN4C(=O)[C@H](Cc4ccccc4)N3C2=O)C=C2c3cccc4[nH]cc(c34)C[C@H]21 | inactive
CCOC(=O)CC(SP(=S)(OC)OC)C(=O)OCC (stereo not drawn) | inactive
C[C@]1(O)CC[C@H]2[C@@H]3CCC4=CC(=O)CC[C@]4(C)[C@@]3(F)[C@@H](O)C[C@@]21C | inactive

Experiment: qHTS assay for small molecule agonists of the antioxidant response element (ARE) signaling pathway measured by Nrf2-dependant transcriptional activity - cell viability counter screen (AID 720653); further: on the % scale 0 is the no-effect control and ±100 the full control effect
Details: ARE-bla HepG2 viability, CellTiter-Glo ATP luminescence, 16 h; stronger effect = lower value
In short: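 Cytotoxicity counter screen: intracellular ATP quantified by CellTiter-Glo luminescence in the same ARE-bla HepG2 plates, after 16 h compound exposure and a 2 h beta-lactamase substrate step.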

SMILES | max response
CC(C)(C)c1ccc(O)cc1 | -7.43% (inactive)
Clc1ccc(C(c2ccc(Cl)cc2)C(Cl)(Cl)Cl)cc1 | -18.5% (inactive) and -23.5% (inactive)
COP(=S)(OC)SCN1C(=O)c2ccccc2C1=O | 3.01% (inactive)
O=C1c2ccccc2C(=O)C1C(=O)C(c1ccccc1)c1ccccc1 | -16.2% (inactive)
Nc1nc(N)nc(NC2CC2)n1 | 14.5% (inactive)
O=C1c2ccccc2C(=O)c2ccccc21 | -5.47% (inactive)
CN1C[C@H](C(=O)N[C@]2(C)O[C@@]3(O)[C@@H]4CCCN4C(=O)[C@H](Cc4ccccc4)N3C2=O)C=C2c3cccc4[nH]cc(c34)C[C@H]21 | -19% (inactive) and -17.1% (inactive)
[N-]=[N+]=CC(=O)OC[C@H](N)C(=O)O | -15% (inactive)
Nc1ccc([As](=O)(O)O)cc1 | -9.13% (inactive)
CCOC(=O)CC(SP(=S)(OC)OC)C(=O)OCC (stereo not drawn) | 25% (inactive) and -5.73% (inactive) and -3.35% (inactive)
COP(=S)(OC)Oc1cc(Cl)c(Cl)cc1Cl | -0.922% (inactive)
C[C@]1(O)CC[C@H]2[C@@H]3CCC4=CC(=O)CC[C@]4(C)[C@@]3(F)[C@@H](O)C[C@@]21C | -5.41% (inactive)
CC1(C)C(C=C(Cl)Cl)C1C(=O)OC(C#N)c1cccc(Oc2ccccc2)c1 (stereo not drawn) | -2.42% (inactive)
